PubChem BioAssay AID1851 (National Center for Advancing Translational Sciences (NCATS), 2009)
“And” between values parts separate entries of the source, which are not always exact repeats. Equal entries are not always repeated. About 4,000 (25%) of roughly 16,000 compounds were called active. Another 26% or so got no clear call; they are omitted. The call rests on the fitted dose curve; in most records, active means well fitted curve in the direction sought with a large enough effect; inconclusive means small, poorly fitted or top-dose-only effect, or effect the other way; inactive means no such curve, though single readings can be large or run the other way. Not all results are given here. Some compounds were tested as several samples or in several runs, with calls that do not always agree.

molecular target: Cytochrome P450 2C9 (Homo sapiens) (UniProt P11712); assay: Cytochrome panel assay with activity outcomes; details: recombinant CYP, pro-luciferin dealkylation, luminescence, p450-cyp2c9; series mostly up to 57.1 µM; activity, negative = inhibition: at the top concentration
Procedure: The P450 gene superfamily is involved in the metabolism and clearance of xenobiotics. This assay used various human CYP P450 isozymes to measure the dealkylation of various pro-luciferin substrates to luciferin. The luciferin is then measured by luminescence after the addition of a luciferase detection reagent. Pro-luciferin substrate concentration in the assay was equal to its KM for its CYP P450 isozyme. Inhibitors and some substrates limit the production of luciferin, and decrease measured luminescence.
NCGC Assay Protocol Summary:
1, Reagent, 2 uL, Isozyme and Pro-Luciferin
2, Library compounds, 23 nl, 40 uM to 0.24 nM dilution series
3, Controls, 23 nl, Isozyme specific inhibitor
4, Reagent, 2 uL, NADPH regeneration solution
5, Incubation time, 60 min, Isozyme specific temperature
6, Reagent, 4ul, Detection reagent
7, Incubation time, 20 min, Isozyme specific temperature
8, Detection, 1 sec, ViewLux luminescent read
The luciferase-based P450-GloTM Screening Systems were obtained from Promega (Madison, WI) for CYP 1A2 (V9770), CYP 2C9 (V9790), CYP2 C19 (V9880), CYP 2D6 (V9890), and CYP 3A4 Luciferin-PPXE (V9910) and were adapted for 1,536-well microplates and an automated protocol. The control compounds furafylline for 1A2 (F124), sulfaphenazole for CYP 2C9 (S0758), ketoconazole for CYP 2C19 (K1003), quinidine for 2D6 (Q3625), and ketoconazole for 3A4 (K1003) were purchased from Sigma Aldrich (St. Louis, MO). Recombinant P450 enzymes were obtained from baculovirus constructs expressed in insect cells (BD/Gentest).
Medium-binding white solid Kalypsys plates used. Mixtures kept on ice. 1A2: 10 nM 1A2, 100 uM Luc-ME, 100 mM KPO4; 2C9: 10 nM 2C9, 100 uM Luc-H, 25 mM KPO4; 2C19: 5 nM 2C19, 10 uM Luc-H EGE, 50 mM KPO4; 2D6: 5 nM 2D6, 30 uM Luc-ME EGE, 100 mM KPO4; 3A4: 10 nM, 25 uM Luc-PPXE. All amounts are reflected in their final concentration, working concentration is 2x.
NADPH regeneration solution: 1.3 mM NADP+, 3.3 mM glucose-6-phosphate, 3.3 mM MgCl2, 0.4 U/mL glucose-6-phosphate dehydrogenase for all isozymes, 200 mM KPO4 for 3A4. Mixture prepared at RT but kept on ice during automated run.
RT incubation in auxilliary plate hotel for 1A2, 2D6, and 3A4; 37C for 2C9 and 2C19.
Keywords: P450, CYP1A2, CYP2C19, CYP2C9, CYP2D6, CYP3A4, Luciferase, MLSMR, MLSCN, NIH Roadmap, qHTS, NCGC
On the % scale 0 is the no-effect control and ±100 the full control effect.

Sequence of Cytochrome P450 2C9 (Homo sapiens) (P11712 whole entry, looked up): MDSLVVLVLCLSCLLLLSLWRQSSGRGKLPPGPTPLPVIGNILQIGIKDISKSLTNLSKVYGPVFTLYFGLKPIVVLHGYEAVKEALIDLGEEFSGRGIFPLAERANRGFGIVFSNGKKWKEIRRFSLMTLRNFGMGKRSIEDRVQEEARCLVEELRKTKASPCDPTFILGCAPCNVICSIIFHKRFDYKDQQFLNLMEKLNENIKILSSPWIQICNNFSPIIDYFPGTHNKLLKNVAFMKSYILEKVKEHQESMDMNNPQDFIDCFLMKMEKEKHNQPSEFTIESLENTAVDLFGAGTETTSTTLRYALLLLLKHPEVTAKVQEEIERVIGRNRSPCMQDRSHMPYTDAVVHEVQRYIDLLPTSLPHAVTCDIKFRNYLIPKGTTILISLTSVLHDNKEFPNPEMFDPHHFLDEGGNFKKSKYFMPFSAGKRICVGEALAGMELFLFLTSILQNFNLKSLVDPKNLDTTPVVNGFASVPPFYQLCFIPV

SMILES | activity, negative = inhibition | AC50
CCCCNC(=O)[C@@H]1Cc2ccccc2N1C(=O)[C@H](N)CC | 13.9% (inactive) | –
CC(=O)Oc1cc(C(C)C)c(OCCN(C)C)cc1C | – | inactive
Cc1cc(=Nc2ccc3c(c2)c(N)cc(C)[n+]3C)nc(N)n1C | 13% [at 11.4 µM] (inactive) | –
O=C(c1cnccn1)N1CCC2(CC1)CN(c1ccccc1)C2 | -1.1% (inactive) | –
Cn1c(=O)c2[nH]c(CCS)nc2n(C)c1=O | 10.4% [at 11.4 µM] (inactive) | –
CCCCCCCCCCCCCCC[C@H](O)[C@H](N)CO | -10.3% (inactive) | –
O=C1CCCc2ccccc2N1Cc1cccc(Cl)c1 | – | 5.01 µM (active)
Cc1ccc2nc(-c3ccc(NC(=O)c4ccc(N)cc4)c(S(=O)(=O)O)c3)sc2c1 | -3.37% [at 11.4 µM] (inactive) | –
CCN(CC)CCNC(=O)c1cc(S(C)(=O)=O)ccc1OC | 8.64% (inactive) | –
CCn1c(=O)[nH]c2ccccc21 | 21.9% (inactive) | –
CS(=O)(=O)N(CC(=O)Nc1c(F)cccc1F)c1ccc(C23CC4CC(CC(C4)C2)C3)cc1 | – | 3.98 µM (active)
O=C(/C=C/c1ccc2ccccc2c1)c1ccoc1 | 5.04% (inactive) | –
CC(=O)C1=NOC(CNC(=O)c2c(-c3ccccc3Cl)noc2C)C1 (configuration not stated) | -24.8% (inactive) | –
COc1cccc([C@@H]2Oc3ccc(Br)cc3C(=O)[C@H]2O)c1 | – | 2.51 µM (active)
O=C(Cn1c(=O)n(Cc2ccco2)c(=O)c2c3c(sc21)CCCCC3)c1ccccc1 | – | 2.51 µM (active)
CN1C(=O)/C(=N\OC(=O)c2cccc3ccccc23)c2ccccc21 | – | 2.82 µM (active)
Cc1ccc(S(=O)(=O)CCC(=O)Nc2nc3c(s2)CCCC3)cc1 | – | 1.12 µM (active)
O=C(CCc1ccccc1)NNC(=O)c1ccco1 | -10.8% (inactive) | –
N[C@@H](C(=O)O)c1ccc(C(=O)O)c(C(=O)O)c1 | – | 12.6 µM (active) and inactive
Cc1cccc(Oc2ncc(-c3ccc(Cl)cc3)cn2)c1C | -23% (inactive) | –
CC(C)[C@@H](OCc1ccccc1)[C@H](C)/C=N\O[C@@H](C)c1cn([C@H](CO)Cc2ccccc2)nn1 | -21.6% [at 11.4 µM] (inactive) and -25.5% [at 11.4 µM] (inactive) | –
Cn1cccc1C(=O)N1CCC2(CC1)CCN(c1ccncc1)CC2 | -17.9% (inactive) | –
C[C@@H](C(=O)Nc1ccc2ccccc2c1)[C@H]1C[C@]1(C)[C@H](NC(=O)OCc1ccccc1)c1ccccc1 | – | 1.58 µM (active)
Cc1ccc(S(=O)(=O)N[C@H](C(=O)N2CCC(C(=O)NCC(=O)O)CC2)C(C)C)cc1 | -28.2% (inactive) | –

SMILES | activity, negative = inhibition | AC50
Cc1c(NC(=O)Cn2ccc([N+](=O)[O-])n2)c(=O)n(-c2ccccc2)n1C | -3.82% (inactive) | –
N[C@H](C(=O)O)[C@H](OCc1ccccc1)C(=O)O | – | 10 µM (active)
COc1ncc2nc(CCc3ccccc3)c(=O)n(C3CC3)c2n1 | – | 15.8 µM (active)
Cc1c(N(C)C)c(=O)n(-c2ccccc2)n1C | 2.35% [at 25.6 µM] (inactive) | –
Cc1cnc(CNc2ccnc(-c3cccc(NS(C)(=O)=O)c3)n2)cn1 | 16.8% [at 2.29 µM] (inactive) | –
CO[C@@H]1COC(=O)[C@H]2CCCN2C(=O)[C@@H](C)COC(=O)[C@H](COCc2ccccc2)NC(=O)C/C=C\[C@H]1C | 10.5% [at 11.4 µM] (inactive) | –
Cc1ccc(NC(=O)CCC(=O)NNS(=O)(=O)c2ccccc2)c(C)c1 | -21.5% (inactive) | –
CCC/C=C(\CCC)C(NS(=O)(=O)c1cccs1)c1ccc(C(=O)OC)cc1 (configuration not stated) | – | 2 µM (active)
CCC(C(=O)NC(C)(C)C)N(C(=O)Cn1nnc(-c2cccs2)n1)c1cnc2ccccc2c1 (configuration not stated) | – | 2.82 µM (active)
COC(=O)[C@@]1(Cc2ccc(F)cc2)[C@H]2c3cc(C(=O)N4CCCC4)n(CCc4c[nH]c5ccc(OC)cc45)c3C[C@H]2CN1C(=O)c1ccccc1 | – | 7.94 µM (active)
CNC(=S)Nc1ccc(Nc2ccccc2)cc1 | – | 39.8 µM (active)
c1ccc(Nc2ncnc3ccc(-c4ccoc4)cc23)cc1 | 1.19% [at 2.29 µM] (inactive) | –
CCOC(=O)N/N=C/c1ccc(C)o1 | -28.6% (inactive) | –
Cc1cccc(NC(=S)NC(=O)c2cccs2)n1 | – | 10 µM (active)
CC(=O)Nc1ccc(S(=O)(=O)NCCc2ccc(F)cc2)cc1 | -20.9% (inactive) | –
Cc1cc(C)n(-c2nc(NC(C)C)nc(NC(C)C)n2)n1 | -25.2% (inactive) | –
COC(=O)c1ccc(/C=N\NC(=O)c2ccc(C)cc2Cl)cc1 | – | 8.91 µM (active)
Cc1cccc(CNc2ncncc2-c2cccnc2)c1 | 1.46% [at 2.29 µM] (inactive) | –
CCCC1C(=O)N(c2ccccc2)C1c1ccccc1 (configuration not stated) | – | 10 µM (active)
Cc1ccc(C2C3=C(CCCC3=O)Nc3nc(SCC(=O)NCc4ccco4)[nH]c(=O)c32)cc1 (configuration not stated) | – | 5.01 µM (active)
Cc1noc(C)c1C(=O)N1CCC2(CCCN(c3ccccc3)C2)CC1 | 9.43% (inactive) | –
CNc1cc(CS(=O)c2ccccc2)nc(-c2ccccc2)n1 (configuration not stated) | -22.8% (inactive) | –
COC(=O)C1=C(C)NC2=C(C(=O)CCC2)C1c1cn(Cc2ccc(Cl)cc2Cl)nc1-c1ccccc1 (configuration not stated) | – | 1 µM (active)
